Results on 40 sequences are retold here after the OligoGym collection.
Further: reference of the scale not given here.

The first test addresses FAN1. The test can be described thus: pooled miR-30 sensor sort-seq; sequence = guide strand. Conditions: shRNA.
Turning to TTGACCAACAGGACTGTTGAAA, the sensor-assay potency score (higher = more potent) was -0.462.

Regarding TTCTTTGATACACTCTTGCTTT, the sensor-assay potency score (higher = more potent) is -0.307.

For the sequence TTACATATAACTTCTGACCAGT, the sensor-assay potency score (higher = more potent) was found to be 0.259.

On to TAACTAGGAAACTCCATTCGGC, for which the sensor-assay potency score (higher = more potent) was -0.0842.

On to TTTCACATCTTGCACAGCCATT, for which the sensor-assay potency score (higher = more potent) was -1.51.

On to TTGGTCATCTTAATCCAGCTTA, for which the sensor-assay potency score (higher = more potent) was found to be 0.33.

The sequence TAACATGATCGCATTATCTGAG yielded a sensor-assay potency score (higher = more potent) of 0.286.

TTGCTGATTGATAAGCTTCTAC showed a sensor-assay potency score (higher = more potent) of -0.452.

With TAAGCAACTGTCATCCTGCAGA, the sensor-assay potency score (higher = more potent) stood at 0.0838.

Take TTTTTGAGAACTGTTCTCCAAA: the sensor-assay potency score (higher = more potent) was -0.862.

On to ATAACTTCTGACCAGTAGCTGA, for which the sensor-assay potency score (higher = more potent) is -0.771.

The next test concerns the target FANCF. The test is described as above. Conditions: shRNA.
For the sequence TTGGGTTCTCTCTATAGCCATT, the sensor-assay potency score (higher = more potent) was -1.39.

TCTCTTGGAGTGTCTCCTCATC came in with a sensor-assay potency score (higher = more potent) of -1.11.

In turn, AAGAGGTCTGTCCAGATGCTAA displayed a sensor-assay potency score (higher = more potent) of -1.55.

AAACCTATTGTGCAACTCCTCC: the sensor-assay potency score (higher = more potent) was -0.726.

In turn, ATAGACAGGAGACAGCGCTGGG displayed a sensor-assay potency score (higher = more potent) of -0.33.

TTGAAACCTATTGTGCAACTCC gave a sensor-assay potency score (higher = more potent) of 0.168.

The sequence TGACAGAGGCTTTGAAACCTAT registered a sensor-assay potency score (higher = more potent) of -1.18.

On to TTAGAACTTTATCTTTCAGAGG, for which the sensor-assay potency score (higher = more potent) was -1.12.

Consider TTGGGACTCAGTTCCAACCCAA, for which the sensor-assay potency score (higher = more potent) is -0.182.

TTGGAGTGTCTCCTCATCGGCG returned a sensor-assay potency score (higher = more potent) of -0.931.

Turning to TTTGGGTTCTCTCTATAGCCAT, the sensor-assay potency score (higher = more potent) was -1.05.

The sequence TTTCTGAAGGTCATAGTGCAAA came in with a sensor-assay potency score (higher = more potent) of -1.33.

TCTATAGCCATTGAAGCGCAGC gave a sensor-assay potency score (higher = more potent) of -1.1.

TACTTCAAAATCTCCATCCTGC: the sensor-assay potency score (higher = more potent) stood at 0.811.

ATGTGCACCGCAGACCGCCGGC registered a sensor-assay potency score (higher = more potent) of -1.25.

The sequence TAGACAGGAGACAGCGCTGGGT gave a sensor-assay potency score (higher = more potent) of -0.533.

TAGAACTTTATCTTTCAGAGGT gave a sensor-assay potency score (higher = more potent) of 0.316.

As to TTTTGTAAACTATATATTCTAT, the sensor-assay potency score (higher = more potent) was -0.511.

On to TTCATCAGAGAGTCCTCCTGGA, for which the sensor-assay potency score (higher = more potent) was found to be 0.554.

With TGGAAGTTCGCTAATCCCGGAA, the sensor-assay potency score (higher = more potent) was -0.728.

In turn, TATCTTTCAGAGGTGGAGGGGC came in with a sensor-assay potency score (higher = more potent) of -0.0769.

TTATCTTTCAGAGGTGGAGGGG gave a sensor-assay potency score (higher = more potent) of -0.733.

ATAGCCATTGAAGCGCAGCATG: the sensor-assay potency score (higher = more potent) is -1.41.

TTCAAAATCTCCATCCTGCGCT showed a sensor-assay potency score (higher = more potent) of 0.034.

The target in another test is FANCG. The test is described as above. To be noted: shRNA.
TCTCTGTGGATTTCCCATCTTA returned a sensor-assay potency score (higher = more potent) of -0.461.

Turning to ATAGAGTCAAGGCATCTTGGGC, the sensor-assay potency score (higher = more potent) is -0.699.

As for ATGAAGGCTGCTTAGTGCCTTG, the sensor-assay potency score (higher = more potent) was -0.886.

As for TATAGGAATGGTCACATTCCTA, the sensor-assay potency score (higher = more potent) was -1.18.

Regarding TAGTAATTCTACCTCAATGAGA, the sensor-assay potency score (higher = more potent) was -0.931.
